{
  "source": "ChEMBL document CHEMBL3433997",
  "about": "“St. Jude Leishmania screening dataset” (2016)",
  "data": [
    {"target": "Solute carrier family 2, facilitated glucose transporter member 1 (Homo sapiens) (UniProt P11166)", "sequence (P11166 whole entry)": "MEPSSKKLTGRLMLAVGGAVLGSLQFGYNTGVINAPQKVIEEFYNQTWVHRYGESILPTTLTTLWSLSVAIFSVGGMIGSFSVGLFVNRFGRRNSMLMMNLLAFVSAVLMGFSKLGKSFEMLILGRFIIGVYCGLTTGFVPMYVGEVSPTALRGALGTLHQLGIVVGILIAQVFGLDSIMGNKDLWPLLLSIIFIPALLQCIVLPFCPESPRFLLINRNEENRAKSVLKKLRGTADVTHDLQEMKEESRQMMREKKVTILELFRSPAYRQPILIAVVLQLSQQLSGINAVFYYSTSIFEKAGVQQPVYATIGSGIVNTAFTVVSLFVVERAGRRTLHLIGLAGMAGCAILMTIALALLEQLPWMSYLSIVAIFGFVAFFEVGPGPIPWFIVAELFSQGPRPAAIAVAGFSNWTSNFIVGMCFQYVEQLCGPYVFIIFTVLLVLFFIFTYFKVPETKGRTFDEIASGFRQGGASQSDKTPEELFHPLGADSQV", "test": "ST_JUDE_LEISH: Cytotoxicity at 2uM final concentration against transgenic Leishmania Mexicana promastigotes LmGLUT1 that are glucose transport deficient and complemented with the human glucose transporter GLUT1. Activity is measured by DNA content using SYBR green in vitro", "type": "functional", "units": {"inhibition": "%"}, "values": [
      {"smiles": "COc1ccc2ncc(F)c([C@@H](O)CN3CCC(NCc4cc5c(cn4)OCS5)CC3)c2c1", "inhibition": 5.71},
      {"smiles": "FC(F)(F)c1ccc2c(NCCc3ccccc3)ccnc2c1", "inhibition": 4.24},
      {"smiles": "COc1ccc(NC(=O)N2CCCN(CCCCCNC(=O)/C=C/c3ccc(Cl)cc3)CC2)cc1Cl", "inhibition": 2.15},
      {"smiles": "Cc1ccc(S(=O)(=O)NC2=NC(=N)N(OCc3ccc(Cl)c(Cl)c3)C(C)(C)N2)cc1", "inhibition": 12.6},
      {"smiles": "COc1ccc(Nc2nc(N/N=C/c3cc(Br)ccc3O)nc(Nc3ccc([N+](=O)[O-])cc3)n2)cc1", "inhibition": 0.02},
      {"smiles": "CC(=O)N(C)c1cccc(C(=O)Nc2ccc(-c3cccc(-c4nc5cccc(C)c5[nH]4)c3)cc2)c1", "inhibition": 2.19},
      {"smiles": "CC1(C)OC[C@]2(C)[C@@H](CC[C@]3(C)C4=CC(=O)CCC4CC[C@@H]23)O1", "note": "(some centres undefined)", "inhibition": 0.57},
      {"smiles": "COc1cccc(NC(=O)NCCNc2ccnc(Nc3ccc(F)cc3)n2)c1", "inhibition": 4.09},
      {"smiles": "CCCCCCCN1CCC(NC(=O)Nc2ccnc3ccc(OC)cc23)C(C(=O)OCC)C1", "note": "(centres undefined)", "inhibition": -2.21},
      {"smiles": "CCCOc1cc(OCCC)cc(-c2ccc(C(=O)Nc3ccc4ccc(C)nc4c3)c(=O)[nH]2)c1", "inhibition": 1.35},
      {"smiles": "CCCCN(CCCC)/C(=N/c1cccc(Cl)c1Cl)Nc1ccc(C#N)cc1O", "inhibition": 3.21},
      {"smiles": "CCCCCCOc1ccc(C(=O)NCCCC2CCN(CCCCCNC(=O)C=Cc3ccc(Cl)c(Cl)c3)CC2)cc1", "inhibition": 2.75},
      {"smiles": "OC(CNCc1cccc(Oc2ccc(Cl)cc2)c1)c1cc(C(F)(F)F)cc(C(F)(F)F)c1", "note": "(centres undefined)", "inhibition": 0.85},
      {"smiles": "CCOc1cccc(C(=O)Nc2ccc(-c3nc4ccccc4[nH]3)cc2)c1", "inhibition": 4.46},
      {"smiles": "CCC(C)OC(=O)C1=C(C)NC2=C(C(=O)CC(c3ccc(OC)c(OC)c3)C2)C1c1cccc(O)c1", "note": "(centres undefined)", "inhibition": 4.07},
      {"smiles": "Cc1cc(Nc2ccc(C)c(C)c2)n2nc(C)nc2n1", "inhibition": 5.08},
      {"smiles": "CCNc1cc(C(=O)N[C@@H](Cc2ccccc2)[C@H](O)CNC23CCC(CC2)CC3)cc(N2CCCCS2(=O)=O)c1", "inhibition": 0.73},
      {"smiles": "Cc1ccc(Nc2nc3cc(Nc4ccnc(Nc5cccc(CS(C)(=O)=O)c5)n4)ccc3o2)cc1", "inhibition": 4.03},
      {"smiles": "COc1cc(CN2CCC(N3CCc4cc(NC(=O)c5cc(C)on5)ccc43)C2)ccc1F", "note": "(centres undefined)", "inhibition": 2.18},
      {"smiles": "Cc1cccc(-c2ccc(CNC3CCN(CC4Cn5c(=O)ccc6ccc(F)c4c65)CC3)cn2)c1", "note": "(centres undefined)", "inhibition": 6.75},
      {"smiles": "CCN(CCCN1CCCCC1)c1cc(C)nc(Nc2ccc(C(F)(F)F)cc2)n1", "inhibition": 3.6},
      {"smiles": "CC(C)NCc1cccc(-c2ccc(NC(=O)c3ccc(C#N)cc3)cc2)c1", "inhibition": 14.9},
      {"smiles": "CCC1(CC)NC(N)=NC(=N)N1OCc1ccc(Cl)c(Cl)c1", "inhibition": 4.32},
      {"smiles": "CN1CCC(N2CCN(Cc3ccc(-c4cccc(-c5nc6ccccc6[nH]5)c4)cc3)CC2)CC1", "inhibition": 0.9}
    ]},
    {"target": "Hexose transporter 1 (Plasmodium falciparum) (UniProt O97467)", "test": "ST_JUDE_LEISH: Cytotoxicity at 2uM final concentration against transgenic Leishmania Mexicana promastigotes LmPfHT that are glucose transport deficient and complemented with the Plasmodium falciparum hexose transporter. Activity is measured by DNA content using SYBR green in vitro", "type": "functional", "units": {"inhibition": "%"}, "values": [
      {"smiles": "O=C(NCC1CCN(Cc2ccc3c(c2)OCCO3)C1)c1cc(-c2ccccc2F)cs1", "note": "(centres undefined)", "inhibition": 4.71},
      {"smiles": "COc1ccc(CNC2Cc3ccccc3C2)cc1-c1ccc(S(=O)(=O)NCc2ccccc2)s1", "inhibition": 4.6},
      {"smiles": "Cc1cc(N)c2cc(NC(=O)/C=C/c3ccccc3Cl)ccc2n1", "inhibition": 0.57},
      {"smiles": "CCCCCCN1CCN(Cc2cccc(NC(=O)c3cc4ccccc4o3)c2)CC1", "inhibition": 1.56},
      {"smiles": "O=C(CC1NC(=O)c2ccccc21)Nc1ccc(-c2ccc(-c3nc4cc(C(F)(F)F)ccc4[nH]3)cc2)cc1", "note": "(centres undefined)", "inhibition": 3.05},
      {"smiles": "c1ccc(CNCc2cccc(-c3cccc(-c4nc5ccccc5[nH]4)c3)c2)cc1", "inhibition": 5.52},
      {"smiles": "CN(C)CCNc1ncnc2c1[nH]c1ccc(Br)cc12", "inhibition": 4.67},
      {"smiles": "CCc1cn2c3c(cc(C(=O)N[C@@H](Cc4cc(F)cc(F)c4)[C@H](O)CNC4CC4)cc13)N(C)S(=O)(=O)CC2", "inhibition": 2.48},
      {"smiles": "COc1ccc(NC(=O)[C@H](CC(C)C)Nc2cc(C)nc(NCc3cccc(C)c3)n2)cc1", "inhibition": 9.82},
      {"smiles": "O=C(Nc1cc(C(F)(F)F)ccc1Cl)c1ccc(Cn2cc(Br)cn2)cc1", "inhibition": 0.15},
      {"smiles": "CN1CCC(NCc2ccc(-c3ccc(C(F)(F)F)cc3)cc2)CC1", "inhibition": -0.76},
      {"smiles": "CC(C)CN(C)c1ncnc2c1nc(-c1cncc(C#N)c1)n2CCNCc1ccccc1", "inhibition": 3.26},
      {"smiles": "Cc1[nH]c(C)c(-c2ccc(OCc3ccc(OC(F)(F)F)cc3)nc2)c(=O)c1Cl", "inhibition": 15.2},
      {"smiles": "CCc1c(CCNCCCCCCNCCc2ccc(Br)cc2)ccc(O)c1O", "inhibition": 0.74},
      {"smiles": "CC(C)CCN1CCC(Oc2ccc(NC(=O)c3ccc4ncccc4c3)cc2Cl)C1", "note": "(centres undefined)", "inhibition": 2.56},
      {"smiles": "CC(C)CNCc1ccc(-c2ccccc2CN(C(=O)NCCc2ccccc2)C2CCN(Cc3ccccc3)CC2)cc1", "inhibition": 1.42},
      {"smiles": "COc1ccc2ncc(F)c([C@@H](O)CN3CCC(NCc4cc5c(cn4)OCS5)CC3)c2c1", "inhibition": 1.41},
      {"smiles": "FC(F)(F)c1ccc2c(NCCc3ccccc3)ccnc2c1", "inhibition": 5.12},
      {"smiles": "COc1ccc(NC(=O)N2CCCN(CCCCCNC(=O)/C=C/c3ccc(Cl)cc3)CC2)cc1Cl", "inhibition": 2.96},
      {"smiles": "Cc1ccc(S(=O)(=O)NC2=NC(=N)N(OCc3ccc(Cl)c(Cl)c3)C(C)(C)N2)cc1", "inhibition": 13.6},
      {"smiles": "COc1ccc(Nc2nc(N/N=C/c3cc(Br)ccc3O)nc(Nc3ccc([N+](=O)[O-])cc3)n2)cc1", "inhibition": -2.54},
      {"smiles": "CC(=O)N(C)c1cccc(C(=O)Nc2ccc(-c3cccc(-c4nc5cccc(C)c5[nH]4)c3)cc2)c1", "inhibition": 1.06},
      {"smiles": "CC1(C)OC[C@]2(C)[C@@H](CC[C@]3(C)C4=CC(=O)CCC4CC[C@@H]23)O1", "note": "(some centres undefined)", "inhibition": 1.6},
      {"smiles": "COc1cccc(NC(=O)NCCNc2ccnc(Nc3ccc(F)cc3)n2)c1", "inhibition": 5.04},
      {"smiles": "CCCCCCCN1CCC(NC(=O)Nc2ccnc3ccc(OC)cc23)C(C(=O)OCC)C1", "note": "(centres undefined)", "inhibition": 0},
      {"smiles": "CCCOc1cc(OCCC)cc(-c2ccc(C(=O)Nc3ccc4ccc(C)nc4c3)c(=O)[nH]2)c1", "inhibition": 0.78},
      {"smiles": "CCCCN(CCCC)/C(=N/c1cccc(Cl)c1Cl)Nc1ccc(C#N)cc1O", "inhibition": 2.13},
      {"smiles": "CCCCCCOc1ccc(C(=O)NCCCC2CCN(CCCCCNC(=O)C=Cc3ccc(Cl)c(Cl)c3)CC2)cc1", "inhibition": 4.46},
      {"smiles": "OC(CNCc1cccc(Oc2ccc(Cl)cc2)c1)c1cc(C(F)(F)F)cc(C(F)(F)F)c1", "note": "(centres undefined)", "inhibition": -0.5},
      {"smiles": "CCOc1cccc(C(=O)Nc2ccc(-c3nc4ccccc4[nH]3)cc2)c1", "inhibition": 3.79},
      {"smiles": "CCC(C)OC(=O)C1=C(C)NC2=C(C(=O)CC(c3ccc(OC)c(OC)c3)C2)C1c1cccc(O)c1", "note": "(centres undefined)", "inhibition": 0.16},
      {"smiles": "Cc1cc(Nc2ccc(C)c(C)c2)n2nc(C)nc2n1", "inhibition": 5.03},
      {"smiles": "CCNc1cc(C(=O)N[C@@H](Cc2ccccc2)[C@H](O)CNC23CCC(CC2)CC3)cc(N2CCCCS2(=O)=O)c1", "inhibition": 0.04},
      {"smiles": "Cc1ccc(Nc2nc3cc(Nc4ccnc(Nc5cccc(CS(C)(=O)=O)c5)n4)ccc3o2)cc1", "inhibition": 2.49},
      {"smiles": "COc1cc(CN2CCC(N3CCc4cc(NC(=O)c5cc(C)on5)ccc43)C2)ccc1F", "note": "(centres undefined)", "inhibition": 2.25},
      {"smiles": "Cc1cccc(-c2ccc(CNC3CCN(CC4Cn5c(=O)ccc6ccc(F)c4c65)CC3)cn2)c1", "note": "(centres undefined)", "inhibition": 7.42},
      {"smiles": "CCN(CCCN1CCCCC1)c1cc(C)nc(Nc2ccc(C(F)(F)F)cc2)n1", "inhibition": 3.63},
      {"smiles": "CC(C)NCc1cccc(-c2ccc(NC(=O)c3ccc(C#N)cc3)cc2)c1", "inhibition": 12.1},
      {"smiles": "CCC1(CC)NC(N)=NC(=N)N1OCc1ccc(Cl)c(Cl)c1", "inhibition": 3.75},
      {"smiles": "CN1CCC(N2CCN(Cc3ccc(-c4cccc(-c5nc6ccccc6[nH]5)c4)cc3)CC2)CC1", "inhibition": 1.87}
    ]}
  ]
}
